Results as given in PubChem BioAssay (NCATS).
Records with an inconclusive call do not appear. Activity calls are given as the source filed them. Calls follow the shape of the dose curve; as a rule, active = well fitted cell-killing curve with a large enough effect; inconclusive = small, poorly fitted or top-dose-only effect, or effect the other way; inactive = no such curve, though single readings can be large or run the other way.

Experiments:
[1] = Quantitative High-Throughput drug screen in 47 multiple myeloma cell lines against the NCATS MIPE library collection: INA6_PLB cell viability assay (AID 1918965; also: nearly all actives have a fitted effect of over 55% in size)
Outline: (§1)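 CellTiter-Glo luminescence (ATP) after 48 h compound exposure, 37C/5% CO2; 500 cells/well; MIPE 4.0 approved/investigational drugs pinned in; DMSO = 100%, media only = 0% viability.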

[2] = Quantitative High-Throughput drug screen in 47 multiple myeloma cell lines against the NCATS MIPE library collection: H1112_PLB cell viability assay (AID 1918967; also: nearly all actives have a fitted effect of over 30% in size)
Outline: (§2)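 Inhibition of cell viability is measured here. Each line was plated at 500 cells per well, treated with MIPE 4.0 drugs, kept 48 hours at 37C, then assayed for ATP content by CellTiter-Glo luminescence.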

[3] = Quantitative High-Throughput drug screen in 47 multiple myeloma cell lines against the NCATS MIPE library collection: Karpas25_ECACC cell viability assay (AID 1918968; also: nearly all actives have a fitted effect of over 35% in size)
Outline: as §2

[4] = Quantitative High-Throughput drug screen in 47 multiple myeloma cell lines against the NCATS MIPE library collection: KMS27_JCRB cell viability assay (AID 1918970); also: nearly all actives have a fitted effect of over 30% in size
Outline: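 KMS27_JCRB myeloma cells, 500 per well, exposed 48 h at 37 C, 5% CO2 to MIPE 4.0 compounds. Viability from ATP by CellTiter-Glo luminescence, normalized to DMSO (100%) and medium-only (0%) wells.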

[5] = Quantitative High-Throughput drug screen in 47 multiple myeloma cell lines against the NCATS MIPE library collection: KMS12PE_JCRB cell viability assay (AID 1918972); also: nearly all actives have a fitted effect of over 30% in size; as to viability: series mostly up to about 46 µM
Outline: as §1

[6] = Quantitative High-Throughput drug screen in 47 multiple myeloma cell lines against the NCATS MIPE library collection: KMS26_JCRB cell viability assay (AID 1918975); also: nearly all actives have a fitted effect of over 45% in size
Outline: (§3)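 We plated 500 myeloma cells per well, pinned in MIPE 4.0 compounds, and incubated for 48 hours at 37C. ATP was then quantified with CellTiter-Glo, with DMSO and media-only wells defining 100% and 0%.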

[7] = Quantitative High-Throughput drug screen in 47 multiple myeloma cell lines against the NCATS MIPE library collection: JJN3_DSMZ cell viability assay (AID 1918966; also: nearly all actives have a fitted effect of over 50% in size)
Outline: as §2

[8] = Quantitative High-Throughput drug screen in 47 multiple myeloma cell lines against the NCATS MIPE library collection: MMM1_PLB cell viability assay (AID 1918976); also: nearly all actives have a fitted effect of over 35% in size
Outline: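 500 cells/well; MIPE 4.0 drugs pin-transferred; 48 h, 37C, 5% CO2. CellTiter-Glo, 5 min RT, luminescence. Controls: DMSO 100%, media 0%.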

[9] = Quantitative High-Throughput drug screen in 47 multiple myeloma cell lines against the NCATS MIPE library collection: KMS12BM_JCRB cell viability assay (AID 1918971); also: nearly all actives have a fitted effect of over 35% in size
Outline: as §3

[10] = Quantitative High-Throughput drug screen in 47 multiple myeloma cell lines against the NCATS MIPE library collection: KMS20_JCRB cell viability assay (AID 1918973); also: nearly all actives have a fitted effect of over 45% in size
Outline: as §2

Measured: Potency
Potency is read from the fitted curve at half-maximal effect.

Oc1ccc2c3c1O[C@H]1c4[nH]c5c(c4C[C@@]4(O)[C@@H](C2)N(CC2CC2)CC[C@]314)C[C@@]1(O)[C@H]2Cc3ccc(O)c4c3[C@@]1(CCN2CC1CC1)[C@H]5O4
inactive: [1] | [2] | [3] | [4] | [5] | [6]

COc1cc2cc(c1Cl)N(C)C(=O)C[C@H](OC(=O)C(C)C)[C@]1(C)O[C@H]1[C@H](C)[C@@H]1C[C@@](O)(NC(=O)O1)[C@H](OC)C=CC=C(C)C2
inactive: [1] | [7] | [3] | [4] | [5] | [6] | [8]

CC=C(C)C(=O)N[C@@H](c1ccccc1)[C@@H](O)C(=O)O[C@H]1C[C@@]2(O)[C@@H](OC(=O)c3ccccc3)[C@@H]3[C@]4(OC(C)=O)CO[C@@H]4C[C@H](O)[C@@]3(C)C(=O)[C@H](OC(C)=O)C(=C1C)C2(C)C
active: [4] 0.0012 µM
inactive: [1] | [3] | [9] | [6]

Cc1ccccc1-n1c(Cn2ncc3c(N)ncnc32)nc2cccc(C)c2c1=O
inactive: [7] | [8]
active: [1] 0.235 µM | [3] 0.264 µM | [4] 0.0235 µM | [9] 7.43 µM

CC1(N2CCC(n3c([C@@H]4CCCNC4)nc4ccccc43)CC2)CCCCCCC1
active: [1] 14.8 µM | [3] 18.7 µM | [4] 14.8 µM | [9] 20.9 µM

O=C(NCC1CCOCC1)c1cnc(Nc2ccc(Cl)cc2Cl)nc1C(F)(F)F
inactive: [6]
active: [1] 18.7 µM | [2] 5.9 µM | [3] 4.69 µM | [8] 20.9 µM

CCN1C[C@]2(OC(=O)c3ccccc3NC(C)=O)CC[C@H](OC)[C@@]34[C@H]5CC6[C@@H](OC)C[C@](O)(C(C[C@@H]23)[C@@H]14)[C@@]5(O)[C@@H]6OC
inactive: [1] | [2] | [3] | [6]

CC[C@H]1C=CC=CC[C@@H](C)[C@H](O)[C@@](C)(O)C(=O)[C@@H](C)[C@H](O)[C@@H](C)C(=O)[C@@H](C)[C@H](O)[C@@H](C)C=CC(=O)O[C@@H]2[C@@H](C)[C@H](CC1)O[C@]1(CC[C@H](C)[C@H](C[C@@H](C)O)O1)[C@H]2C
active: [1] 0.0132 µM | [7] 18.7 µM | [2] 0.0053 µM | [3] 0.001 µM | [6] 10.5 µM | [8] 0.0059 µM

COc1ccc2c(c1)CN(C)CC2c1ccc(Cl)c(Cl)c1 (stereo unspecified)
active: [1] 23.5 µM | [3] 0.209 µM | [4] 16.6 µM

c1ccc2c(CN3CCNCC3)cccc2c1
inactive: [1] | [2] | [3] | [4] | [6]

O=c1cccc2n1CC1CNC[C@H]2C1
inactive: [7] | [6]
active: [1] 14.8 µM | [3] 23.5 µM | [5] 9.35 µM

CC(C)(C)[C@]1(O)C[C@@H]2OC(=O)C[C@@]23C(=O)O[C@@H]2OC(=O)[C@H](O)C213 (stereo partly specified)
inactive: [1] | [2] | [3] | [4] | [9]

CC(=CCCC1=CCC(C2=CC(=O)OC2O)OC1O)CCC1=C(C)CCCC1(C)C (stereo unspecified)
inactive: [1] | [2] | [3] | [4] | [5] | [6]

CCN(CC)C(=O)c1ccc(C2=CC3(CCNCC3)Oc3cccc(O)c32)cc1
inactive: [1] | [2] | [3] | [6]
active: [8] 10.5 µM

CN(C)[C@@H]1C(=O)C(C(N)=O)=C(O)[C@@]2(O)C(=O)C3=C(O)c4c(O)cccc4[C@@](C)(O)[C@H]3[C@H](O)[C@@H]12
active: [7] 9.35 µM | [8] 10.5 µM
inactive: [1] | [2] | [4] | [5] | [6]

O=C(Oc1ccc([N+](=O)[O-])cc1)N1CCC(C(O)(c2ccc3c(c2)OCO3)c2ccc3c(c2)OCO3)CC1
inactive: [4] | [6]
active: [1] 10.5 µM | [2] 10.5 µM

CC(=O)N(C)c1cccc(-c2ccnc3c(C(=O)c4cccs4)cnn23)c1
active: [1] 14.8 µM | [4] 20.9 µM | [8] 2.96 µM
inactive: [2] | [3] | [9] | [6]

CC(N[C@H]1C[C@H]1c1ccccc1)c1ccc2c(c1)OCCO2 (stereo partly specified)
active: [9] 1.87 µM | [10] 0.001 µM | [6] 5.26 µM
inactive: [1] | [2] | [3] | [4]

C[C@@H]1CC[C@H]2[C@@H](C)C(=O)O[C@@H]3O[C@@]4(C)CC[C@H]1[C@]32OO4
inactive: [4]
active: [1] 1.18 µM | [7] 0.0132 µM | [3] 0.469 µM | [6] 11.8 µM

CCOC(=O)c1cncn1[C@H](C)c1ccccc1
active: [9] 5.26 µM | [8] 7.43 µM
inactive: [1] | [2] | [3] | [4] | [6]

Cc1ccccc1-n1c(Cn2cnc3c(N)ncnc32)nc2cccc(C)c2c1=O
active: [1] 0.935 µM | [7] 0.833 µM | [3] 0.187 µM | [4] 0.296 µM | [9] 1.48 µM | [6] 2.96 µM | [8] 0.166 µM
